# Bioassay records: PubChem BioAssay, several laboratories
# CYP2C9 inhib = blocks human cytochrome P450 2C9; CYP2C9 Supersomes, luciferin-H conversion, luminescence; P11712; actives 20% (n = 96,000); inhibition, % at 5 µM;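 active = blocking of liver enzyme CYP2C9 beyond about 50% at 5 µM, limit read from the data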
# CYP2C19 inhib = human CYP2C19 inhibition. P33261. CYP2C19 Supersomes, luciferin-H EGE luminescence, 30 min. inhibition, % at 5 µM. actives 21% (n = 96,000). AID 778;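 active = CYP2C19 inhibition above a set limit at 5 µM in the primary screen, cut at about 50% in these data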;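 note: plate controls were negative control wells for no effect and 2.5 mM tranylcypromine positive control for full effect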
# PLK1 kinase inh = PLK1 (human) kinase inhibition; actives 0.53% (n = 97,000); inhibition, % at 10 µM; AID 619; recombinant PLK1 kinase, TR-FRET peptide phosphorylation; P53350;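 active = inhibition of 50% or more in the single-concentration screen; inactive = inhibition below 50%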;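 note: 0% = DMSO max control and 100% = H-89 dihydrochloride min control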
# Target sequence (P53350 whole entry, looked up): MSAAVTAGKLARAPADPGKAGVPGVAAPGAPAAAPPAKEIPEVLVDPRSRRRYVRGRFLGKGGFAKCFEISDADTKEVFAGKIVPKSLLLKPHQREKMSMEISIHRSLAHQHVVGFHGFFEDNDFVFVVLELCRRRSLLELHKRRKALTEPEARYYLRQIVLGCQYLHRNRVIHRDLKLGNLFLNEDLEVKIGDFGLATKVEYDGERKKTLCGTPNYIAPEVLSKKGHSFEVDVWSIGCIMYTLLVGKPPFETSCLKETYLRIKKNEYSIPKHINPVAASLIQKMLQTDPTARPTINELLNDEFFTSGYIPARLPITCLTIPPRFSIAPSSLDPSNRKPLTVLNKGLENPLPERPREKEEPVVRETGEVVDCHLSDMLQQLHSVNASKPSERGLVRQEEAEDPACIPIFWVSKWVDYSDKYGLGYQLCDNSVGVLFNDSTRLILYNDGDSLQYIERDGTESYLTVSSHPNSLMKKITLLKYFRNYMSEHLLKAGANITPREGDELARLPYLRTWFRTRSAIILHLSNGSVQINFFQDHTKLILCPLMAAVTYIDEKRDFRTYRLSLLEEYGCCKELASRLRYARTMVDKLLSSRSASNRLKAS
# CYP2C19 act = activators of human cytochrome P450 2C19; P33261; recombinant CYP2C19, luciferin-H EGE luminescence; hits give high values; 0 = fully inhibited enzyme, 1 = untreated enzyme; activation factor at 5 µM; 96,000 tested, under 10 active;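 active = activation factor of at least 2 at 5 µM in the primary screen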;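 note: 0 = wells with 2.5 mM tranylcypromine and 1 = vehicle-only wells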
# CYP2C9 activ = activators of human CYP2C9; recombinant CYP2C9, luciferin-H conversion, luminescence; hits give high values; factor 1 = untreated enzyme, 0 = blocked; actives 1.4% (n = 96,000); activation factor at 5 µM; P11712; AID 1024;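 active = activation factor of 2 or more for CYP2C9 at a 5 µM dose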;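 note: 0 = sulfaphenazole-blocked wells and 1 = vehicle-only wells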
# Plk1 PBD FP = Plk1 (human) PBD binding inhibition; P53350; Plk1 PBD phosphopeptide binding, fluorescence polarization; inhibition, %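 (tested at about 20 µM)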; actives 0.13% (n = 97,000); in the data active = inhibition above about 34%, passing the limit was not always enough
# Starred values were filed as active, the others as inactive; · = no result shown. Compounds with a hit are over-represented: about 28% of the library has one in this group of screens.
SMILES,CYP2C9 inhib,CYP2C19 inhib,PLK1 kinase inh,CYP2C19 act,CYP2C9 activ,Plk1 PBD FP
C=CCn1c(SCc2ccccc2)nnc1-c1cccnc1,-4,36,-10,0.6,1,-5
Cc1c(C(N)=O)sc(N)c1C(=O)OC(C)C,16,21,3,0.8,0.8,-6
Cc1cc2ncn(CCOc3ccccc3C#N)c2cc1C,51*,77*,-21,0.2,0.5,0
N#Cc1c2n(c3c(=O)n(Cc4ccc(Cl)cc4)cnc13)CCCCC2,100*,99*,2,0,0,20
c1ccc(-c2nnc(SCc3nnc(-c4cccs4)o3)o2)cc1,31,34,-9,0.7,0.7,-13
CN1CC2=Cc3ccccc3OC23Oc2ccccc2C=C3C1,58*,54*,-3,0.5,0.4,-4
Cc1cc(Br)cc(C)c1NC(=S)NC(=O)CC(C)C,2,-4,-9,1,1,19
N#CCSc1nnc(COc2cccc3ccccc23)n1-c1ccccc1,96*,91*,-7,0.1,0,-6
COc1ccc2c(c1)c(=O)oc1cc(OCC(=O)NC3CC3)ccc12,15,60*,-17,0.4,0.8,23
Cc1cccc(-c2noc(Cc3ccccc3)n2)c1,1,-1,-11,1,1,-21
Cc1ccc2cc(CN(Cc3ccc4c(c3)OCO4)Cc3nnnn3Cc3ccco3)c(=O)[nH]c2c1,84*,80*,1,0.2,0.2,10
CCOc1cc(/C=C(\C#N)c2[nH]nc(N)c2C#N)ccc1O,-4,60*,69*,0.4,1,-5
CCn1cc(C(=O)NCc2ccco2)c(=O)c2cc(S(=O)(=O)N3CCc4ccccc4C3)ccc21,78*,36,-6,0.6,0.2,10
CCc1c(C)nc2ncnn2c1N1CCC(C(=O)NCc2cccc(OC)c2)CC1,-2,6,-8,0.9,1,-6
CCN(CC)C(=O)CSc1nc2ccc(NC(=O)CSc3nnc(COc4ccccc4C)n3C)cc2s1,46,48,-15,0.5,0.5,8
CS(=O)(=O)N(CC(=O)N1CCN(c2ccc(F)cc2)CC1)c1cccc(Cl)c1,-139,37,-6,0.6,2.4*,-7
O=C(Oc1nsnc1N1CCOCC1)c1ccccc1,37,64*,-12,0.4,0.6,4
CCCCNS(=O)(=O)c1ccc2nc(SCC(=O)c3ccccc3OC)[nH]c2c1,94*,94*,-5,0.1,0.1,33
O=C(c1ccc2snnc2c1)N1CCN(c2ccccn2)CC1,9,71*,-6,0.3,0.9,2
C=CCOC(=O)C1=C(C)NC(SCC(=O)N(CC)CC)=C(C#N)C1c1ccccc1 (stereo not given),90*,97*,·,0,0.1,·
O/N=C1/CCSc2ccccc21,-9,-3,-8,1,1.1,-15
O=S(=O)(Nc1ccc(Cc2ccncc2)cc1)c1ccc(Br)s1,100*,72*,-4,0.3,0,-18
Nc1ccc(-c2ccc(N)cc2C(F)(F)F)c(C(F)(F)F)c1,60*,79*,-7,0.2,0.4,2
Cc1ccccc1C(=O)NNC(=O)c1ccc(F)cc1,-14,62*,-13,0.4,1.1,-14
C(=C/c1ccnc2nc(SC/C=C/c3ccccc3)nn12)/c1ccccc1,79*,28,-1,0.7,0.2,-32
SMILES,CYP2C9 inhib,CYP2C19 inhib,PLK1 kinase inh,CYP2C19 act,CYP2C9 activ,Plk1 PBD FP
CC(C)N=c1scc(-c2ccco2)n1/N=C/c1ccc(O)c(O)c1,25,10,17,0.9,0.8,-1
CCCCNC(=O)c1onc(CSc2cccc3ccccc23)c1C(=O)O,97*,58*,-10,0.4,0,4
Cc1cc(SCC(=O)N/N=C/c2ccc(O)c(O)c2O)c(C)cc1Br,15,10,17,0.9,0.9,-5
CC(=O)CSc1nnc(-c2cnccn2)n1-c1ccccc1,-14,-17,-3,1.2,1.1,-4
CC(=O)/C(=N/Nc1cccc(Cl)c1)N1CCOCC1,65*,72*,-10,0.3,0.4,-22
CCn1cc(C(=O)N2CCN(c3ccccn3)CC2)c2cc(OC)c(OC)cc2c1=O,60*,12,·,0.9,0.4,·
COc1ccc(O)c(C(=O)c2cnn(C(=O)c3cc(C)oc3C)c2)c1,-17,6,·,0.9,1.2,·
COc1ccccc1C1CC(c2ccc(F)cc2)Nc2ncnn21 (stereo not given),-6,42,-12,0.6,1.1,-10
O=C(CCc1nc2ccccc2c(=O)[nH]1)OCc1nnc(-c2ccccc2)o1,-12,-12,-14,1.1,1.1,-7
O=C1c2ccccc2C(=O)N1c1cccnc1,-1,-11,-6,1.1,1,2
CC(=O)N1CCN(CC(=O)Nc2c(Cl)cc(Cl)cc2Cl)CC1,17,9,·,0.9,0.8,·
Cn1cnnc1SCC(=O)n1c2ccccc2c2ccccc21,2,34,4,0.7,1,-7
COc1ccc(C(c2nnnn2CC2CCCO2)N2CCN(c3ccc(F)cc3)CC2)cc1 (stereo not given),78*,48,-5,0.5,0.2,4
COc1ccc(NC(=O)CCNC(=O)Cn2cnc3ccccc3c2=O)c(OC)c1,20,0,-11,1,0.8,45
CCC(C)c1cc(S(=O)(=O)N2CCOCC2)ccc1OC (stereo not given),-29,69*,-5,0.3,1.3,-12
Cc1ccc(S(=O)(=O)c2cc3c(=O)n4cccc(C)c4nc3n(CC3CCCO3)c2=N)cc1 (stereo not given),18,9,·,0.9,0.8,·
CCOC(=O)C1CCCN(C(=O)C2c3ccccc3Oc3ccccc32)C1 (stereo not given),64*,97*,-2,0,0.4,-6
CN1CCN(P(=O)(c2ccccc2)c2nc3ccccc3s2)CC1 (stereo not given),1,11,-7,0.9,1,14
COc1ccc(-c2ccc(=O)n(CC(=O)Nc3ccc(C(=O)NC4CC4)cc3)n2)cc1OC,28,16,-9,0.8,0.7,-10
CCN(CC)S(=O)(=O)c1cc(C(=O)n2cccn2)c(Cl)cc1Cl,-133,66*,-8,0.3,2.3*,-27
COC(=O)c1cc(CSc2nc3ccccc3[nH]2)oc1C,87*,98*,-10,0,0.1,-8
c1csc(Cc2nc(-c3ccc(-n4cccc4)cc3)no2)c1,·,·,-3,·,·,0
Cn1c(=O)n(CC(=O)N2CCOCC2)c2ccccc21,·,·,1,·,·,2
